# From PubChem BioAssay
# SMN2 splice up – qHTS Assay for Enhancers of SMN2 Splice Variant Expression; hit rate 2.8% among 210,000; HEK293 SMN2-luciferase splicing reporter, luminescence, 30-36 h; Potency, µM (top dose mostly 46.1 µM), inactives show at the highest dose activity change, positive = activation, usual class: activators; further: % of control where 0% means no effect; nearly all actives have a fitted effect of over 55% in size
#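 HEK293 cells carry an SMN2 […]–luciferase reporter in which exon 7 inclusion puts luciferase in frame. Cells were plated 10-12 h before compound addition, then incubated 30-36 h at 37C. ONE-Glo luminescence was read; sodium butyrate at 4.5 mM final served as control.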
# Luc counter – Counterscreen for Luciferase (Kinase-Glo TM) Inhibition | Luciferin 4-monooxygenase (Photuris pensylvanica), Q27757 | Kinase-Glo luciferase, ATP luminescence, 8 min | Potency, µM (series often up to 38.3 µM), for the others: at the highest dose activity change, negative = inhibition, usual class: inhibitors | hit rate 0.28% among 200,000; further: on the % scale 0 is the no-effect control and ±100 the full control effect; nearly all actives have a fitted effect of over 60% in size
#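 Compounds were added to a substrate mix at pH 7.2 (50 mM imidazole, 10 uM ATP, within the enzyme's linear range), followed by Kinase-Glo detection reagent; luminescence was measured after 8 minutes at ambient temperature.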
# Rab9 prom act – qHTS Assay for Rab9 Promoter Activators | Huh7 Rab9 promoter-luciferase reporter, luminescence, 24 h | Potency, µM (series often up to 9.22 µM), for the others: at the highest dose activation, negative = inhibition, hits mostly activators | hit rate 2.8% among 320,000 | AID 485297, 2010; further: % of control where 0% means no effect; nearly all actives have a fitted effect of over 60% in size
#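 Promoter activation is measured as luciferase luminescence in Huh7 cells stably transfected with a Rab9 promoter–luciferase construct, following 24 h compound exposure at 37 °C and 10 min reagent incubation at ambient temperature.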
# NPC1 promoter act – qHTS Assay for NPC1 Promoter Activators | Potency, µM (top dose mostly 9.22 µM), without a hit: top-dose activation, actives largely listed as activators | hit rate 2.4% among 320,000 | AID 485313, 2010 | Huh7 NPC1 promoter luciferase reporter, 24 h; further: % of control where 0% means no effect; nearly all actives have a fitted effect of over 60% in size
#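 Luciferase expression driven by the NPC1 promoter was measured in stably transfected Huh7 cells after a 24 h compound incubation, using a luciferase reagent and a luminescence read.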
# ELG1 genotox – qHTS screen for small molecules that induce genotoxicity in human embryonic kidney (HEK293T) cells expressing luciferase-tagged ELG1. HEK293T ELG1-luciferase reporter, luminescence, 16 h. Potency, µM (titrated, usually from 46 µM), without a hit: at the highest dose activity change, positive = activation, actives largely listed as activators. hit rate 1.3% among 330,000. AID 504466, 2011; further: % of control where 0% means no effect; nearly all actives have a fitted effect of over 60% in size
#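 Step 1: seed 2,000 HEK293T ELG1-luciferase cells per well. Step 2: add compound or DMSO, incubate 16 hr at 37 °C. Step 3: ONE-Glo, 30 min at room temperature, read luminescence.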
# FLuc modulator – qHTS profiling assay for firefly luciferase inhibitor/activator using purifed enzyme and Km concentrations of substrates (counterscreen for miR-21 project). Luciferin 4-monooxygenase (Photinus pyralis), P08659. purified FLuc, Km substrates, luminescence inhibition. Potency, µM (top dose mostly 57.5 µM), for the others: at the top dose activity change, negative = inhibition, usual class: inhibitors. hit rate 6.9% among 360,000. AID 588342, 2011;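 further: plate controls were vehicle for no effect and reference inhibitor for full effect; nearly all actives have a fitted effect of over 55% in size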
# Target sequence (P08659 whole entry, looked up): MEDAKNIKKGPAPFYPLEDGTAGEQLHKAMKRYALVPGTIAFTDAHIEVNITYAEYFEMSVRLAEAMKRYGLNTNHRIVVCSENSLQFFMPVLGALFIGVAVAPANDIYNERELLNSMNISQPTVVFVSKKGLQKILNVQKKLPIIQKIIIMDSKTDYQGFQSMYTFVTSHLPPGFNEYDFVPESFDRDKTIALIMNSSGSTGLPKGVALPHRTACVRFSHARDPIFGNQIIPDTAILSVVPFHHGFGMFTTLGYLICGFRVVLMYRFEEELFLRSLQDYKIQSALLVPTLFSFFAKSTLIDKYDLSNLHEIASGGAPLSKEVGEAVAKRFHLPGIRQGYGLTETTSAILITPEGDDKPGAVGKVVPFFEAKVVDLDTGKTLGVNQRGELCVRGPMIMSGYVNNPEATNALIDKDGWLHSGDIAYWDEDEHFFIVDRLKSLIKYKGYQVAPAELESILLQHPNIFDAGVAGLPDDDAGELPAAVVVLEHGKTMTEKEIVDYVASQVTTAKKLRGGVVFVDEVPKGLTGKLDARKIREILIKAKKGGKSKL
#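 Purified P. pyralis luciferase (10nM final) with 10uM D-luciferin and 10uM ATP (Km levels) in 50mM Tris acetate pH 7.5, 10mM Mg acetate, 0.01% Tween-20, 0.05% BSA; qHTS 6-point titration, ~60 µM downward; luminescence read.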
# * = called active by the depositor; ? = inconclusive; · = not tested or not shown; [ ] = dose if it differs, or a comment. Rows were chosen to be rich in hits. Some 7.3% of all compounds tested hit in one or more screens of this group. The call rests on the fitted dose curve; in most records, active means well fitted curve in the direction sought with a large enough effect; inconclusive means small, poorly fitted or top-dose-only effect, or another doubt; inactive means no such curve, though single readings can be large; an effect the other way counts as inactive or inconclusive. Potency means the concentration at half of the fitted maximal effect.
SMILES,SMN2 splice up,Luc counter,Rab9 prom act,NPC1 promoter act,ELG1 genotox,FLuc modulator
O=Cc1ccc(OCc2cccc(C(F)(F)F)c2)cc1O,23.7%,-3.5%,5.8%,0.9%,-0.2%,?
COc1ccc(OC)c(CCNC(=O)CCc2cn(Cc3cc(C)ccc3C)c3ccccc23)c1,·,·,·,·,·,-7.6%
COc1ccc(-c2cc(-c3ccccc3)no2)cc1,·,·,0.398µM*,0.501µM*,?,0.379µM*
O=C(NCc1ccccc1Cl)c1ccc(-n2cnc3cccnc32)cc1,·,·,·,·,·,-14.9%
CC(C)c1ccc(OCC(=O)NC2=NCCS2)cc1,·,-10.0%,16.1%,?,27.3%,7.57µM*
O=C1OC(c2cccs2)=N/C1=C/c1ccc(-c2cccc(C(=O)O)c2)o1,5.8%,1.1%,-3.0%,2.6%,?,23.9µM*
C#CCn1cnc2c(cnn2-c2ccc(F)cc2)c1=O,-5.3%,·,·,·,·,-9.5%
CCOC(=O)CCc1c(C)c2ccc(OCC)c(C)c2oc1=O,-6.2%,20.4%,-8.2%,1.5%,10.4%,12µM*
O=S(=O)(Cc1ccccc1)N1CCN(Cc2ccc(Br)cc2)CC1,·,·,21.1%,?,16.4µM*,?
O=C(COc1cccc2ccccc12)Nc1nc2ccccc2[nH]1,10.7%,-3.2%,-7.1%,-4.2%,1.0%,?
CCC(=O)Nc1cnc(NC(=O)c2cccc(F)c2)cc1C,11.2µM*,-10.0%,0.708µM*,1.58µM*,?,9.53µM*
CC(=O)N1N=C(c2ccc(Cl)cc2)OC1c1ccc(C(C)C)cc1 (configuration not stated),19.1%,-0.4%,28.7%,23.8%,?,12µM*
Cn1c2ccccc2c2cnn(CC(=O)Nc3ccccc3C(F)(F)F)c(=O)c21,5.1%,·,·,·,·,-8.2%
O=S(=O)(CCSc1ccccn1)c1nc2ccccc2s1,11.2µM*,2.3%,-4.4%,-1.2%,-10.0%,3.1%
CCN(CC)c1nc(C)nc2c1cnn2CCc1ccccc1,22.4µM*,-3.0%,?,?,11.6µM*,19µM*
Cc1ccc(-c2nnc(Nc3ccc4c(c3)OCO4)c3ccccc23)cc1S(=O)(=O)NCCO,-15.8%[1.84 µM],-1.8%,15.8%,0.4%,-0.6%,15.1µM*
COc1ccc(NC(=O)C(CC(C)C)NC(=O)C2CCCCC2)cc1 (configuration not stated),0.1%,·,·,·,·,-0.2%
CCCCS(=O)(=O)N1C2=NC(C(=O)OC)=C(C(=O)OC)[C@@H]3N(C)c4ccccc4[C@]23C[C@H]1C(=O)OC,-11.2%[9.22 µM],-5.3%[7.66 µM],·,·,·,·
Cc1ccc(CN2C(=O)CN(C3CCC(C)CC3)C(=O)C2c2ccc(F)cc2)cc1 (configuration not stated),·,·,·,·,·,-4.8%
CC(=O)Nc1ccc(NC(=O)c2ncoc2-c2ccco2)cc1,·,·,·,·,·,19µM*
O=[N+]([O-])c1ccccc1N/N=C/c1c[nH]c2ccccc12,12.6µM*,-7.4%,1.5%,?,4.11µM*,4.26µM*
c1ccc(NC2=Nc3cccc4cccc2c34)cc1,-44.0%,-4.9%,-2.0%,1.3%,13.8%,15.1µM*
N#C/C(=C\Nc1ccc2c(c1)OCCO2)c1nc(-c2ccccc2)cs1,-15.0%,1.6%,-12.4%,0.0%,?,2.9%
Fc1cccc2sc(N3CCOCC3)nc12,?,-2.8%,20.7%,13.2%,14.1%,?
CCCN1C(=O)c2[nH]nc(-c3ccccc3O)c2C1c1ccc(OCc2ccccc2)c(OCC)c1 (configuration not stated),5.3%,·,·,·,·,0.3%
SMILES,SMN2 splice up,Luc counter,Rab9 prom act,NPC1 promoter act,ELG1 genotox,FLuc modulator
Cc1cc(Nc2nc3ccccc3[nH]c2=O)n(-c2ccccc2)n1,12.6µM*,0.0%,0.6%,-0.3%,20.6µM*,1.8%
COc1cc2ccccc2cc1C(=O)Nc1ccc2oc(-c3ccc(F)cc3)nc2c1,0.6%,·,·,·,·,-0.1%
Cc1ccc(CNc2ccc3c(c2)ncn3C(C)C)cc1,·,·,2.82µM*,2.24µM*,9.2µM*,6.01µM*
COc1cc(NS(C)(=O)=O)ccc1Cc1c2ccccc2nc2ccccc12,-67.2%,-1.6%,·,·,·,·
Cc1ccc(N(Cc2cccs2)C(=O)C(C)Oc2ccc(Cl)c(C)c2)cc1 (configuration not stated),·,·,·,·,·,-17.7%
CCCOc1ccc(NC(=O)CC2C(=O)N(c3cccc(C)c3)C(=O)N2CCc2ccncc2)cc1 (configuration not stated),·,·,·,·,·,5.1%
Cc1ccc(S(=O)(=O)CC(=O)c2ccccc2)cc1,-4.8%,-1.2%,26.6%,21.7%,-0.2%,?
CCOC(=O)c1ccc(NC(=O)CSc2nccn2Cc2ccc(OC)cc2)cc1,·,·,·,·,·,0.8%
O=C(CSc1nnc2scc(-c3ccc(Cl)cc3)n12)Nc1ccc(F)cc1,-13.3%,·,·,·,·,0.4%
O=C(Nc1ccc2oc(-c3ccccc3F)nc2c1)c1ncn[nH]1,14.1µM*,-14.3%,0.501µM*,0.355µM*,?,2.13µM*
CN1CCSc2ccc(C(=O)Nc3cc(F)ccc3F)cc21,·,·,0.891µM*,1.26µM*,2.59µM*,2.13µM*
O=C(CCC1N=C2c3ccccc3N=C(SCC(=O)Nc3ccccc3F)N2C1=O)NCc1ccco1 (configuration not stated),14.0%,·,·,·,·,-3.3%
Cc1ccc(N2C(S)=C(C#N)C(=O)NC23CCCCC3)cc1,19.0%,0.0%,-4.5%,-2.3%,1.0%,16.9µM*
Cc1ccc2nc(NC(=O)CS(=O)(=O)Cc3ccccc3)sc2c1,·,·,3.7%,2.1%,10.6%,1.3%
CC1=NN(c2ccccc2)C(=O)/C1=C/c1c(O)n(-c2ccc(F)c(Cl)c2)[nH]c1=O,-1.9%[1.84 µM],-2.3%,?,20.7%,16.3%,2.69µM*
O=C(c1ccncc1)N1CCC[C@@]2(CCN(Cc3ccccc3)C2)C1,-4.0%,-0.3%,·,·,·,·
O=C(Oc1ccc2c3c(c(=O)oc2c1)CCCC3)c1ccco1,6.3%,-7.4%,-1.4%,-4.8%,0.9%,16.9µM*
C[C@H]1Cc2c(-c3ccccc3)nc3c(c2CO1)CN(C(=O)C1CCCCC1)CC3,7.5%[9.22 µM],-2.8%[7.66 µM],·,·,·,·
CCCN(CCC)c1ncnc2c1cnn2-c1ccc(OC)cc1,?,0.6%,0.447µM*,0.708µM*,1.16µM*,2.39µM*
CC(=O)c1cccc(NC(=O)c2oc(C)nc2C)c1,·,·,26.7%,-4.6%,2.4%,-1.0%
